Assay results taken from the supplement of paper PMC11732987, “Enantioselective OTUD7B fragment discovery through chemoproteomics screening and high-throughput optimisation” (Communications Chemistry, 2025).

Assays:
Test in all cases: log2 ratio of Biotin-Ahx-Ub-VS probe labelling (compound/DMSO); higher = less target engagement, active = hit call of the paper (q ≤ 0.05, log2 ratio ≤ -1)
Settings in all cases: treatment time: 3 h
[1] = compound: CCC1N(CCc2sccc12)C(=O)CCl
In short: (§1)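 HEK293T lysate (495 µg per sample, in Tris/CHAPS/IGEPAL buffer with protease inhibitors) was treated in triplicate with compound at 50 or 200 µM or with DMSO for 3 h. It was then treated with Biotin-Ahx-Ub-VS (0.5 µM final) for 1 h. Labelled DUBs were NeutrAvidin-enriched, digested with LysC and trypsin, and run by diaPASEF LC-MS/MS. Median-normalised label-free quantities gave average log2 ratios compound/DMSO by unpaired t-test, using proteins with ≥2 unique peptides.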

[2] = compound: CN1c2ccccc2C(CS1(=O)=O)NC(=O)CCl
In short: as §1

[3] = compound: Cl.ClCC(=O)N1CCc2ncncc2C1
In short: as §1

[4] = compound: Cl.Cn1ncc2C(CCCc12)NC(=O)CCl
In short: as §1

[5] = compound: ClCC(=O)NC1CCOc2ccccc12
In short: as §1

[6] = compound: ClCC(=O)NC1CCCc2ccccc12
In short: (§2)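 HEK293T lysate (495 µg per sample, in Tris/CHAPS/IGEPAL buffer with protease inhibitors) was treated in triplicate with compound over a concentration series or DMSO for 3 h, then with Biotin-Ahx-Ub-VS (0.5 µM final) for 1 h. Labelled DUBs were NeutrAvidin-enriched, digested with LysC and trypsin, and run by diaPASEF LC-MS/MS. Spectronaut label-free protein quantities were global-median-normalised. Values are average log2 ratios compound/DMSO from an unpaired t-test, using proteins with ≥2 unique peptides.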

[7] = compound: ClCC(=O)N[C@@H]1CCCc2ccccc12
In short: as §2

[8] = compound: ClCC(=O)N[C@H]1CCCc2ccccc12
In short: as §2

[9] = compound: CCC1N(CCc2cc(OC)c(Cl)cc12)C(=O)CCl
In short: as §1

[10] = compound: CCCC1N(CCc2cc(OC)c(OC)cc12)C(=O)CCl
In short: as §1

Measured: log2 ratio of Biotin-Ahx-Ub-VS probe labelling

USP5 (UniProt P45974)
UniProt P45974, sequence (P45974 whole entry): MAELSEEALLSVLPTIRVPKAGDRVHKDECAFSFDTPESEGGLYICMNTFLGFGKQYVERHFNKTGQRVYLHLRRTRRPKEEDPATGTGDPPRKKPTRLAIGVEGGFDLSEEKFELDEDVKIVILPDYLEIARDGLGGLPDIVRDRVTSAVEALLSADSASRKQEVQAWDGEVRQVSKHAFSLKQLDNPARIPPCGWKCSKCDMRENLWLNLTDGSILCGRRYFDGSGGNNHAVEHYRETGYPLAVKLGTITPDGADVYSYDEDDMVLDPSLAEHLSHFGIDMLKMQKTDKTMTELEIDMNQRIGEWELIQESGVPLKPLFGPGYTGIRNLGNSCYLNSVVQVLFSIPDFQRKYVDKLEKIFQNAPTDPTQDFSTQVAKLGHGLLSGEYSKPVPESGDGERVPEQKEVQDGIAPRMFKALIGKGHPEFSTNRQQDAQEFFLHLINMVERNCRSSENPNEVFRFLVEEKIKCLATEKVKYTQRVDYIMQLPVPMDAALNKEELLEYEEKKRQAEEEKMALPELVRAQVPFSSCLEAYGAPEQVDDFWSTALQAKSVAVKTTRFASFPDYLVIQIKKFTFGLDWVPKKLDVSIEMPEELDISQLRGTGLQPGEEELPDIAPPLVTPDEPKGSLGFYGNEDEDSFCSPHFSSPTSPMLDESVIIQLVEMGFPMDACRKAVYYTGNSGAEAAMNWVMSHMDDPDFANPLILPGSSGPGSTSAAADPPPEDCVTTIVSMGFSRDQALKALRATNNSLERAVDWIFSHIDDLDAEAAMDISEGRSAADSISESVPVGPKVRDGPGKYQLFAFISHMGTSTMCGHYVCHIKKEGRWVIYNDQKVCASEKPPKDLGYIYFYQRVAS
inactive: [1]; compound concentration: 50uM 0.107 | [1]; compound concentration: 200uM 0.165 | [2]; compound concentration: 50uM -0.0432 | [2]; compound concentration: 200uM -0.0749 | [3]; compound concentration: 50uM 0.179 | [3]; compound concentration: 200uM -0.233 | [4]; compound concentration: 50uM 0.122 | [4]; compound concentration: 200uM -0.00464 | [5]; compound concentration: 50uM 0.209 | [5]; compound concentration: 200uM 0.107 | [6]; compound concentration: 0.78uM -0.0702 | [6]; compound concentration: 1.56uM -0.0265 | [6]; compound concentration: 3.13uM -0.189 | [6]; compound concentration: 6.25uM -0.131 | [6]; compound concentration: 12.5uM -0.157 | [6]; compound concentration: 25uM -0.19 | [6]; compound concentration: 50uM -0.0861 | [6]; compound concentration: 100uM -0.067 | [6]; compound concentration: 200uM -0.0831 | [7]; compound concentration: 0.78uM -0.209 | [7]; compound concentration: 1.56uM -0.162 | [7]; compound concentration: 3.13uM -0.139 | [7]; compound concentration: 6.25uM -0.155 | [7]; compound concentration: 12.5uM -0.0604 | [7]; compound concentration: 25uM -0.131 | [7]; compound concentration: 50uM -0.159 | [7]; compound concentration: 100uM -0.0875 | [7]; compound concentration: 200uM -0.125 | [8]; compound concentration: 0.78uM -0.109 | [8]; compound concentration: 1.56uM -0.17 | [8]; compound concentration: 3.13uM -0.185 | [8]; compound concentration: 6.25uM -0.0549 | [8]; compound concentration: 12.5uM -0.103 | [8]; compound concentration: 25uM -0.119 | [8]; compound concentration: 50uM -0.0192 | [8]; compound concentration: 100uM -0.093 | [8]; compound concentration: 200uM -0.184 | [9]; compound concentration: 50uM 0.0912 | [9]; compound concentration: 200uM -0.014 | [10]; compound concentration: 50uM -0.158 | [10]; compound concentration: 200uM -0.268

USP20 (UniProt Q9Y2K6)
UniProt Q9Y2K6, sequence (Q9Y2K6 whole entry): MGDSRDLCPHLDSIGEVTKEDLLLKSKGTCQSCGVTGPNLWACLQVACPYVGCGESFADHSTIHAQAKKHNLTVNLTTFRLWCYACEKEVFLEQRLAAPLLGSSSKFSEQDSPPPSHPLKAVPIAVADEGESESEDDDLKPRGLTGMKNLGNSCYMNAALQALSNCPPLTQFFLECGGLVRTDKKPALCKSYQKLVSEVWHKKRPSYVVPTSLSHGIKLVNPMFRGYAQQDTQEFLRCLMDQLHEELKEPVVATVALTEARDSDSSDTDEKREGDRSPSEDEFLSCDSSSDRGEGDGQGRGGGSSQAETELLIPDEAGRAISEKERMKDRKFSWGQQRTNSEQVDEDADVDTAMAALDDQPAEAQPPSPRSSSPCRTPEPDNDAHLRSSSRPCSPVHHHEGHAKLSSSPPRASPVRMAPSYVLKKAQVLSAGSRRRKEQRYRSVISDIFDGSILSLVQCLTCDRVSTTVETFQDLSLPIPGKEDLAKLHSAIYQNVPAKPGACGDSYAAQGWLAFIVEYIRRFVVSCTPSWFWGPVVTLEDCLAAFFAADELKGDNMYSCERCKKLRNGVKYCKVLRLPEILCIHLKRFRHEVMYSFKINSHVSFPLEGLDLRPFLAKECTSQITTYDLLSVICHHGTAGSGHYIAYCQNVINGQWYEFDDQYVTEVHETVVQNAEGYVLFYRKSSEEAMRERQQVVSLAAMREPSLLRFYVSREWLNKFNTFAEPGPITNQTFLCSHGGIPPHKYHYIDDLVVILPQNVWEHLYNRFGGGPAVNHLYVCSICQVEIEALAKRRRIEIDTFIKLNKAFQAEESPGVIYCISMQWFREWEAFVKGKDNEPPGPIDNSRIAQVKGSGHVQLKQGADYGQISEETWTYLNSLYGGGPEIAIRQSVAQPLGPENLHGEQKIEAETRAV
inactive: [6]; compound concentration: 0.78uM -0.154 | [6]; compound concentration: 1.56uM -0.0255 | [6]; compound concentration: 3.13uM -0.00841 | [6]; compound concentration: 6.25uM -0.000882 | [6]; compound concentration: 12.5uM -0.0255 | [6]; compound concentration: 25uM 0.0283 | [6]; compound concentration: 50uM 0.0248 | [6]; compound concentration: 100uM -0.235 | [6]; compound concentration: 200uM -0.41 | [7]; compound concentration: 0.78uM -0.0803 | [7]; compound concentration: 1.56uM 0.0532 | [7]; compound concentration: 3.13uM -0.0362 | [7]; compound concentration: 6.25uM -0.00476 | [7]; compound concentration: 12.5uM -0.141 | [7]; compound concentration: 25uM -0.125 | [7]; compound concentration: 50uM -0.102 | [7]; compound concentration: 100uM -0.0854 | [7]; compound concentration: 200uM -0.279 | [8]; compound concentration: 0.78uM -0.0632 | [8]; compound concentration: 1.56uM 0.0904 | [8]; compound concentration: 3.13uM -0.0898 | [8]; compound concentration: 6.25uM 0.0566 | [8]; compound concentration: 12.5uM 0.0631 | [8]; compound concentration: 25uM -0.0313 | [8]; compound concentration: 50uM 0.0027 | [8]; compound concentration: 100uM -0.13 | [8]; compound concentration: 200uM -0.329

USP24 (UniProt Q9UPU5)
UniProt Q9UPU5, sequence (Q9UPU5 whole entry): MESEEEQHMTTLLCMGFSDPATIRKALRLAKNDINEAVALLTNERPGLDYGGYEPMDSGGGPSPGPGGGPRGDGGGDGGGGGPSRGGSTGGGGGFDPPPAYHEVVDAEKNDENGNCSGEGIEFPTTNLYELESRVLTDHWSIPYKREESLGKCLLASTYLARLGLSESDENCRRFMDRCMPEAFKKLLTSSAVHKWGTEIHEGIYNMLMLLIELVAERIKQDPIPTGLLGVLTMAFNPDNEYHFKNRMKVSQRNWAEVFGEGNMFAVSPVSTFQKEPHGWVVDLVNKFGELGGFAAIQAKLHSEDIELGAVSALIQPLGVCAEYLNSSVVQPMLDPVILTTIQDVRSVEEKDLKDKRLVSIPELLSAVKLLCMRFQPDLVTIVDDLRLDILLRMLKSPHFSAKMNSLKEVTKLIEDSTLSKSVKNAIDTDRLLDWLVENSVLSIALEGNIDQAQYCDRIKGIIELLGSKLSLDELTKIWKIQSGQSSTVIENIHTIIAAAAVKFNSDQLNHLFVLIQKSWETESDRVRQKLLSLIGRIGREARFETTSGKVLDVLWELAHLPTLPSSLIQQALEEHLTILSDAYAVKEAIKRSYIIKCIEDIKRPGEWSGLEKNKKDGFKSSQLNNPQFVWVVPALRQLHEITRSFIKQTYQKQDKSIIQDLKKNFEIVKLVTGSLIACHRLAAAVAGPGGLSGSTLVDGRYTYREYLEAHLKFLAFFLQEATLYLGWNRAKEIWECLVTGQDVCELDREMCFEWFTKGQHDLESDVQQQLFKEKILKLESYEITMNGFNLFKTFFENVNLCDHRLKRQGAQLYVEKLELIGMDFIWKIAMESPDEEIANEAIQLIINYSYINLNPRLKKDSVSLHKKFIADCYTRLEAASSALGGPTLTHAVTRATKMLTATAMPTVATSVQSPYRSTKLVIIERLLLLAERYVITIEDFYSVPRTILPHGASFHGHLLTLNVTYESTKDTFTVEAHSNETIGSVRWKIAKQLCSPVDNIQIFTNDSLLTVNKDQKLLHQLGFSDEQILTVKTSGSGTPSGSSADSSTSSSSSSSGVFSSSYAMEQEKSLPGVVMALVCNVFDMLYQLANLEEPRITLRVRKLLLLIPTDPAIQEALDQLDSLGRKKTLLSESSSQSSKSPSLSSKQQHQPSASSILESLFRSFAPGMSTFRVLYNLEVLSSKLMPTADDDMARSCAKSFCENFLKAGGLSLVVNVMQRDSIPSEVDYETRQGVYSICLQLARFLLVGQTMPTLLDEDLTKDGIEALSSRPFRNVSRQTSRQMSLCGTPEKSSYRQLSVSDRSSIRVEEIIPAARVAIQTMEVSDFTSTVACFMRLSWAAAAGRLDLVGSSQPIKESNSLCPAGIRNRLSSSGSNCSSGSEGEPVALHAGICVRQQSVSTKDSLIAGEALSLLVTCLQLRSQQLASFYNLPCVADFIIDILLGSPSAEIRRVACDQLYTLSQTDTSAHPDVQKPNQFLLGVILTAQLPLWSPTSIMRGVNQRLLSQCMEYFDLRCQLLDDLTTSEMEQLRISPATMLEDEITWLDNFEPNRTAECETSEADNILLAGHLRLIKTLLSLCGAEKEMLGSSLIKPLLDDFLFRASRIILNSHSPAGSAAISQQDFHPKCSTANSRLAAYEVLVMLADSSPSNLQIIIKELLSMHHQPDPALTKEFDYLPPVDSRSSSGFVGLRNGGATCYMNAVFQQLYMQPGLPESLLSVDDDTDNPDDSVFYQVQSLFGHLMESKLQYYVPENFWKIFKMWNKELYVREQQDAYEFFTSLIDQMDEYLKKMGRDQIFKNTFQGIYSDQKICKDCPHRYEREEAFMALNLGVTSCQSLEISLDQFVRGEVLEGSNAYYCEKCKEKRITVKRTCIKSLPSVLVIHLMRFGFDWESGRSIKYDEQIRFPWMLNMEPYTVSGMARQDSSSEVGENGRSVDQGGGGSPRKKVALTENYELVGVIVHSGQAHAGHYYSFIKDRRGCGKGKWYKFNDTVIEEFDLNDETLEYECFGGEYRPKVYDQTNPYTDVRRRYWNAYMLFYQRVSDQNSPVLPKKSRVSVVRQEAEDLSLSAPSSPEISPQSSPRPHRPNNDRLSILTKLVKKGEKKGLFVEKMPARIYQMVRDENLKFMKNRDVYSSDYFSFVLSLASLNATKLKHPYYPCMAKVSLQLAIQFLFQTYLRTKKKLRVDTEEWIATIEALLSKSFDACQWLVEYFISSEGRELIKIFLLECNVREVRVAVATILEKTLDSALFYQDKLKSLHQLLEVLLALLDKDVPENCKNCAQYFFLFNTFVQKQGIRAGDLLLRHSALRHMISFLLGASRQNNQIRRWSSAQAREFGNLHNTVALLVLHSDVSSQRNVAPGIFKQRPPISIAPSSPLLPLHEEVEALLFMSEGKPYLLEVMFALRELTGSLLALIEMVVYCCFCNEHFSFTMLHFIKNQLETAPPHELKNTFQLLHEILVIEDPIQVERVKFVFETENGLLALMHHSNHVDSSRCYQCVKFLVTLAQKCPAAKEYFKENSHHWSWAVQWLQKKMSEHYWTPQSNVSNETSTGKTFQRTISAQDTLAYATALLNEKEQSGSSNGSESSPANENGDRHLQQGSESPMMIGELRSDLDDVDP
inactive: [1]; compound concentration: 50uM -0.392 | [2]; compound concentration: 50uM -0.121 | [2]; compound concentration: 200uM -0.347 | [3]; compound concentration: 50uM 0.151 | [3]; compound concentration: 200uM -0.708 | [4]; compound concentration: 50uM 0.209 | [4]; compound concentration: 200uM -0.13 | [5]; compound concentration: 50uM 0.141 | [5]; compound concentration: 200uM -0.46 | [6]; compound concentration: 0.78uM -0.028 | [6]; compound concentration: 1.56uM 0.0284 | [6]; compound concentration: 3.13uM -0.0886 | [6]; compound concentration: 6.25uM -0.0483 | [6]; compound concentration: 12.5uM -0.117 | [6]; compound concentration: 25uM -0.177 | [6]; compound concentration: 50uM -0.175 | [6]; compound concentration: 100uM -0.0863 | [6]; compound concentration: 200uM -0.2 | [7]; compound concentration: 0.78uM -0.148 | [7]; compound concentration: 1.56uM -0.0805 | [7]; compound concentration: 3.13uM -0.0521 | [7]; compound concentration: 6.25uM -0.105 | [7]; compound concentration: 12.5uM -0.0644 | [7]; compound concentration: 25uM -0.126 | [7]; compound concentration: 50uM -0.193 | [7]; compound concentration: 100uM -0.134 | [7]; compound concentration: 200uM -0.343 | [8]; compound concentration: 0.78uM -0.009 | [8]; compound concentration: 1.56uM -0.013 | [8]; compound concentration: 3.13uM -0.0452 | [8]; compound concentration: 6.25uM -0.0162 | [8]; compound concentration: 12.5uM -0.088 | [8]; compound concentration: 25uM -0.093 | [8]; compound concentration: 50uM -0.0741 | [8]; compound concentration: 100uM -0.151 | [8]; compound concentration: 200uM -0.346 | [9]; compound concentration: 50uM -0.366 | [10]; compound concentration: 50uM -0.409
active: [1]; compound concentration: 200uM -1.29 | [9]; compound concentration: 200uM -1.37 | [10]; compound concentration: 200uM -1.41
